# Measurements reported in PubChem BioAssay AID687016 (The Scripps Research Institute Molecular Screening Center, 2013).
# “And” between values parts separate entries of the source, which are not always exact repeats. Equal entries are not always repeated. Screen size: about 370,000 compounds; about 2,800 (0.76%) were called active. Cut-off read from the data, not from the text of the source: active = inhibition above about 21%; inactive = the rest. The list comes from a sample in which actives are over-represented; it also holds similar structures and randomly drawn compounds. Some compounds were tested as several samples or in several runs, with calls that do not always agree.
# Molecular target: E3 ubiquitin-protein ligase UHRF1 (Homo sapiens) (UniProt Q96T88)
# Experiment: UHRF1 methylated DNA binding inhibitors, primary screen, counter-screen for MBD2 inhibitor project, biochemical, TR-FRET, human UHRF1, single concentration (AID 687016);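 note: UHRF1 SRA domain binding a hemimethylated CpG hairpin DNA probe; 0% = median of test compound wells and 100% = reference inhibitor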
# Settings: UHRF1 binding to methylated oligo, at 4.4 µM, stronger effect = higher value
# Sequence of E3 ubiquitin-protein ligase UHRF1 (Homo sapiens) (Q96T88 whole entry, looked up, the tested form may be a part): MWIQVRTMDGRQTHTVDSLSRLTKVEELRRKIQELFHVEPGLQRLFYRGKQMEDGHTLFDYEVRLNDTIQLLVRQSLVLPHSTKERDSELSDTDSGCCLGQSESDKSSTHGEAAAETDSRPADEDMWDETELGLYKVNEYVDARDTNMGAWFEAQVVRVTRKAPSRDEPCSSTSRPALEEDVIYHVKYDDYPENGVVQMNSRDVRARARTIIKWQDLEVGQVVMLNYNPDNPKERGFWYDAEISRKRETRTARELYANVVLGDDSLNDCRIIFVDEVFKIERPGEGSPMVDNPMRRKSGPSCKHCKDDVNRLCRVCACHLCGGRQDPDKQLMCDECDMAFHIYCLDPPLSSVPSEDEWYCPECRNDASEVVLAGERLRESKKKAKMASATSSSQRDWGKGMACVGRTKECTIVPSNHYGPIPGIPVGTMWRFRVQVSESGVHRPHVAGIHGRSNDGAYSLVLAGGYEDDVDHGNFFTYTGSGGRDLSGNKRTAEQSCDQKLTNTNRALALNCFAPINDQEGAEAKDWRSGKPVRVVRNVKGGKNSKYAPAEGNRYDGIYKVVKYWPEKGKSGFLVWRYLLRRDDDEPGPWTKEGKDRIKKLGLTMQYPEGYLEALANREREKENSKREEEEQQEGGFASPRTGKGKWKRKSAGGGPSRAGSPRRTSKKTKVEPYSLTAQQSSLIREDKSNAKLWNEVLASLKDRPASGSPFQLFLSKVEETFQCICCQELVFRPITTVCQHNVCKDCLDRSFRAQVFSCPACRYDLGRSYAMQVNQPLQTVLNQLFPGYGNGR
row,SMILES,inhibition
1,COc1ccc(COC[C@H](CC(C)C)N2CCN(C(=O)c3cccc(C(F)(F)F)c3)CCC2=O)cc1,21.1% (active)
2,CC(C)CNS(=O)(=O)CC1NCCc2ccccc21 (stereo not drawn),1.66% (inactive)
3,Cc1cc(C)c2nc(-c3ccco3)cc(C(=O)O)c2c1,73.6% (active)
4,Cn1nccc1/C=N\NC(=O)c1ccc(Cl)cc1,4.97% (inactive)
5,CC(=O)Nc1nonc1-c1nc2ccccc2n1Cc1ccccn1,54.5% (active)
6,O=C(CCS(=O)(=O)c1ccccc1)Nc1ccc(Cl)c(Cl)c1,3.31% (inactive)
7,c1coc(CCNc2ncnc3ccc(-c4ccc5c(c4)OCO5)cc23)c1,-3.63% (inactive)
8,CN(CCc1ccccc1)C(=O)Cn1nc(-c2ccccc2)ccc1=O,1.78% (inactive)
9,COc1ccc(N2CCN(CCNS(=O)(=O)c3ccc(Cl)s3)CC2)cc1,-0.57% (inactive)
10,COC(=O)CN1C(=O)N/C(=C/c2ccc(OC)c(C)c2OC)C1=O,-4.91% (inactive)
11,CC(C)CNC(=O)OCc1cn(Cc2ccc(F)cc2)nn1,3.53% (inactive)
12,CC1(C)Cc2c(C#N)c(SCc3nc4ccccc4[nH]3)nc(N3CCOCC3)c2CO1,25.8% (active)
13,Cc1cc(C(=O)NN=C/C=C/c2ccco2)n[nH]1,5.21% (inactive)
14,COC(CNC(=O)[C@H](Cc1ccccc1)NC1(C(=O)NC2CCCCC2)CCCCC1)OC,-1.65% (inactive)
15,CCN(CC)Cc1nc2sc(C)c(C)c2c(=O)[nH]1,2.13% (inactive)
16,O=C(CN1C(=O)NC2(CCCC2)C1=O)OCCOc1ccc(F)cc1,0.11% (inactive)
17,Cc1cccc(C(=O)Nc2c(-c3ccc(F)cc3)nc3ncccn23)c1,-2.59% (inactive)
18,O=C(O)c1cc(S(=O)(=O)NC2CCCc3ccccc32)ccc1O (stereo not drawn),26.4% (active)
19,Cc1ccc(NC(=O)Nc2cc(C)nn2-c2ccccc2)cc1,-0.03% (inactive)
20,CC(=O)c1ccccc1NC(=O)COC(=O)C1COc2ccccc2O1 (stereo not drawn),6.15% (inactive)
21,CCCCNS(=O)(=O)c1ccc(S(=O)(=O)n2cnc3ccccc32)cc1,20.7% (active)
22,COC(=O)c1ccc2nc(-c3ccc(F)cc3)c(Cc3ccc(C)cc3)n2c1,22.9% (active)

row,SMILES,inhibition
1,COCCOC(=O)C1=C(C)NC(=O)NC1c1cc2c(cc1Br)OCO2 (stereo not drawn),0.79% (inactive)
2,O=C(NC1CCC1)c1ccc(C#CC2CC2)cn1,1.8% (inactive)
3,O=C(NC1CCC1)c1ccc(C#Cc2cccc(F)c2)c[n+]1[O-],-2.83% (inactive)
4,Cc1ccc(-n2c(SCC(=O)Nc3ccc(S(=O)(=O)Nc4nccs4)cc3)nnc2-c2cccnc2)cc1,3.04% (inactive)
5,COc1ccc(-c2nc3ccc(Br)cn3c2Cc2ccc(C)cc2)cc1OC,4.35% (inactive)
6,CO/N=C(\C(=O)N[C@@H]1C(=O)N2C(C(=O)O)=C(COC(C)=O)CS[C@H]12)c1csc(N)n1 (stereo in doubt),9.54% (inactive) and 0.92% (inactive) and 27.5% (active)
7,COc1ccc([C@H]2OC(=O)C[C@H]2C(=O)N2CCN(c3ccccc3F)CC2)cc1OC,-2.23% (inactive)
8,CCOC(=O)c1csc(NC(=O)C2CCCN(S(=O)(=O)c3ccc(Cl)s3)C2)n1 (stereo not drawn),0.11% (inactive)
9,C[N+](C)(C)CCNC(=O)c1c[nH]c2ccccc12,21.1% (active)
10,CC(C)Oc1ccc(C2NC(=O)NC2=O)cc1 (stereo not drawn),25% (active)
11,O=C(c1ccccc1)c1ccc(-c2ccccc2C(=O)NC2CCCCN(Cc3ccc(Cl)cc3)C2=O)cc1 (stereo not drawn),-0.04% (inactive)
12,CC(=O)O[C@@]1(C(C)=O)CCC2[C@H]3C=C(C)C4=CC(=O)CC[C@@]4(C)C3CC[C@]21C (stereo partly drawn),2.53% (inactive)
13,Cc1cc([N+](=O)[O-])nn1CC(=O)Nc1ccc(Cc2ccncc2)cc1,-2.12% (inactive)
14,Cc1cc2c(cc1C)N(Cc1ccccc1)C1=NCCCN12,-2.05% (inactive)
15,O=C(NCCCc1ccccc1)[C@H](Cc1ccccc1)NC1(C(=O)NCCc2c[nH]c3ccccc23)CCC1,0.93% (inactive)
16,COc1nc(Oc2ccc(=O)n(C)n2)nc(N(C)C)n1,-0.4% (inactive)
17,COC(=O)[C@]12C[C@H](CC(=O)NCCCN3CCCC3=O)C(=O)N(CCc3ccc(OC)c(OC)c3)C1=C[C@H](COCc1ccccc1)O[C@@H]2C,-1.34% (inactive)
18,COC(=O)Cc1ccc(OCC(=O)NC2CCCC2)cc1,0.36% (inactive)
19,O=C(CSc1nnc(-c2cccc(Cl)c2)n1Cc1ccco1)Nc1ccc(OCc2ccccc2)cc1,-1.67% (inactive)
20,COc1ccc(C(=O)NNc2cc(C)nc(NNC(=O)c3ccc(OC)cc3)n2)cc1,20.7% (active)
21,COC(=O)c1c(-c2ccc(C)cc2)csc1N,28.4% (active)
